The values that follow come from publication PMC7826789 (International Journal of Molecular Sciences, 2021).

Test systems include ERN1; FER; FES; FGFR1; FGFR2; FGFR3(G697C).
Common to all, as to settings: Compound Concentration (nM):1000
Another test relates to T1, ERK4.
T1 construct: gene MAPK4

The subject of a further test is T2, ERK5.
T2 construct: gene MAPK7

A further test deals with T3, ERK8.
T3 construct: gene MAPK15

Another test concerns T4, FAK.
T4 construct: gene PTK2

The structures appear in SMILES notation.
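Further: KINOMEscan scanMAX binding as percent activity remaining versus control; lower means stronger binding.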

For the molecule `CC(C)COC(=O)c1ccc2c(c1)/C(=C/Nc1ccc(S(N)(=O)=O)cc1)C(=O)N2` [GW416981X], the “Percent Control” value in the test on ERK4 is reported as 100%; in the test with ERK5, 100%; with ERK8 it was 1.8%; with ERN1 it was 100%; with FAK, 100%; in the test on FER, 100%. For the same molecule, the “Percent Control” value in the test on FES, in the test with FGFR1, in the test with FGFR2 and in the test on FGFR3(G697C) was 100% each time.
For `CCn1c(-c2nonc2N)nc2c(C#CC(C)(C)O)nc(OCCNC)cc21.Cl` [GSK949675], the “Percent Control” value in the test on ERK4, with ERK5, in the test on ERK8, with ERN1, with FAK and with FER was 100% each time. Further, the “Percent Control” value with FES, in the test with FGFR1, with FGFR2 and with FGFR3(G697C) was 100% throughout.
With `C[C@@H](Oc1cc(-n2cnc3ccc(OC4CCN(C)CC4)cc32)sc1C(N)=O)c1ccccc1Cl` [GSK579289A], the “Percent Control” value in the test with ERK4 came to 98%; in the test with ERK5, 96%; in the test on ERK8 it was 100%; in the test with ERN1 it was 55%; with FAK, 50%; with FER, 100%. In addition, the “Percent Control” value in the test with FES was 85%; in the test with FGFR1, 67%; in the test on FGFR2, 89%; in the test with FGFR3(G697C), 61%.
On to `COc1ccc(COc2ccc(Cc3cnc(N)nc3N)cc2OC)cc1` [GW632580X], for which the “Percent Control” value in the test on ERK4 was determined as 100%; with ERK5, 100%; in the test on ERK8, 100%; with ERN1, 88%; in the test with FAK, 100%; in the test with FER, 81%. The “Percent Control” value was 82% in the test with FES, 67% with FGFR1, 99% in the test on FGFR2 and 89% in the test on FGFR3(G697C).
`Cl.O=S1CCN(Cc2ccc(-c3ccc4ncnc(Nc5ccc(OCc6ccccc6)c(F)c5)c4c3)o2)CC1` [GW576924A]: the “Percent Control” value in the test on ERK4, in the test with ERK5, with ERK8, in the test on ERN1, in the test with FAK and in the test with FER was 100% in each case. Also, the “Percent Control” value in the test on FES, in the test on FGFR1, with FGFR2 and in the test with FGFR3(G697C) was 100% each time.
As to `Nc1ncnc2occ(-c3ccc(NC(=O)Nc4cc(C(F)(F)F)ccc4F)cc3)c12` [GW770249X], the “Percent Control” value in the test on ERK4 is listed as 100%; with ERK5 it was 100%; with ERK8, 2.4%; with ERN1 it was 88%; in the test with FAK, 9.7%; with FER, 87%. The “Percent Control” value is 100% with FES, 32% in the test on FGFR1, 31% in the test with FGFR2 and 78% in the test on FGFR3(G697C).
Take `CC1=C(C(=O)Nc2ccc3[nH]ncc3c2)C(c2ccc(Cl)c(Cl)c2)CC(=O)N1` (centres unmarked) [GSK299115A]: the “Percent Control” value in the test on ERK4 turned out to be 100%; with ERK5, 100%; with ERK8, 90%; in the test on ERN1, 80%; in the test with FAK, 100%; in the test on FER it was 97%. Besides, the “Percent Control” value in the test with FES was 96%; with FGFR1 it was 90%; in the test with FGFR2, 73%; with FGFR3(G697C), 94%.
As for `C/C(Nc1ccc(S(N)(=O)=O)cc1)=C1/C(=O)Nc2ccccc21` [GW335962X], the “Percent Control” value in the test on ERK4 was determined as 100%; in the test on ERK5, 100%; in the test with ERK8, 100%; in the test with ERN1, 88%; in the test on FAK, 93%; with FER it was 88%. Besides, the “Percent Control” value in the test with FES is 84%; in the test on FGFR1, 86%; in the test on FGFR2 it was 93%; in the test with FGFR3(G697C), 100%.
As for `Cl.O=C(Nc1ccc(Oc2ccc3[nH]c(NC(=O)c4ccccc4)nc3c2)cc1)Nc1cc(C(F)(F)F)ccc1F` [GW709042A], the “Percent Control” value is on record as 91% with ERK4; 94% in the test with ERK5; 64% in the test with ERK8; 100% in the test with ERN1; 100% in the test on FAK; 77% in the test with FER. Further, the “Percent Control” value was 94% in the test on FES, 76% in the test with FGFR1, 68% in the test with FGFR2 and 100% in the test with FGFR3(G697C).
For `COc1ccc2c(-c3ccnc(Nc4cccc(OC(F)(F)F)c4)n3)cnn2n1` [GW810372X], the “Percent Control” value was found to be 100% with ERK4; 100% with ERK5; 3.6% in the test on ERK8; 100% in the test with ERN1; 100% in the test on FAK; 100% with FER. Besides, the “Percent Control” value in the test with FES was 100%; in the test on FGFR1, 91%; in the test with FGFR2 it was 100%; in the test on FGFR3(G697C), 75%.
For the molecule `COc1cc2ncnc(Nc3ccc4c(cnn4Cc4ccccc4)c3)c2cc1OC.Cl` [GW282449A], the “Percent Control” value in the test on ERK4 amounted to 100%; with ERK5 it was 100%; with ERK8, 100%; in the test on ERN1, 96%; with FAK, 100%; in the test on FER it was 100%. Also, the “Percent Control” value in the test on FES, in the test with FGFR1, in the test on FGFR2 and in the test on FGFR3(G697C) was 100% each time.
In the case of `Cl.O=C(Nc1ccc(Oc2ccc3[nH]c(NC(=O)c4ccco4)nc3c2)cc1)Nc1cc(C(F)(F)F)ccc1F` [GW683134A], the “Percent Control” value in the test with ERK4 is on record as 100%; in the test on ERK5, 100%; in the test on ERK8, 34%; with ERN1, 89%; in the test with FAK, 100%; with FER it was 92%. In addition, the “Percent Control” value with FES is 100%; in the test with FGFR1, 64%; in the test with FGFR2 it was 36%; in the test on FGFR3(G697C), 69%.
Regarding `COc1cc(C)c(N(C)C(=O)CN(C)C)cc1Nc1nc(Nc2cccc(F)c2C(N)=O)c2cc[nH]c2n1` [GSK2219385], the “Percent Control” value in the test on ERK4 is 92%; in the test on ERK5, 100%; with ERK8 it was 95%; in the test on ERN1 it was 100%; in the test with FAK, 100%; in the test with FER, 91%. The “Percent Control” value in the test on FES is 97%; with FGFR1 it was 100%; with FGFR2, 82%; with FGFR3(G697C) it was 88%.
As to `CN(C)c1cc2c(Nc3ccc4c(cnn4Cc4ccccc4)c3)ncnc2cn1` [GW282974X], the “Percent Control” value was determined as 100% in the test with ERK4; 100% with ERK5; 87% in the test on ERK8; 52% in the test on ERN1; 85% in the test with FAK; 100% in the test on FER. Besides, the “Percent Control” value with FES was 81%; in the test on FGFR1 it was 97%; with FGFR2, 97%; with FGFR3(G697C) it was 93%.
